Measurements as given in PubChem BioAssay (NCI).
The panel holds about 79,000 compounds, 15% with a hit somewhere; the sample as a whole holds those more often. Unmarked numbers belong to inactive results. Calls of active or inactive are those of the source. Cut-off read from the data, not from the text of the source: active = growth inhibition above about 70%; inactive = the rest.

How the values were obtained:
[1] = NCI Yeast Anticancer Drug Screen. Data for the rad50 strain (AID 155);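 note: 0% = growth of vehicle-only cultures of the same strain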; conditions: S. cerevisiae rad50 strain growth inhibition; at 50.0 µM; hits give high values
Outline: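 DNA repair mutant yeast, compound exposure, growth read-out; inhibition is taken relative to vehicle.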

[2] = NCI Yeast Anticancer Drug Screen. Data for the mec2-1 strain (AID 157); conditions: S. cerevisiae mec2-1 strain, at 50.0 µM, hits give high values
Outline: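 mec2-1 yeast strain, carrying an alteration in DNA damage repair or cell cycle control, was exposed to compounds; growth inhibition was measured relative to vehicle-treated controls.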

[3] = NCI Yeast Anticancer Drug Screen. Data for the sgs1 mgt1 strain (AID 161);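 note: 0% = growth of cultures given vehicle only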; conditions: S. cerevisiae sgs1 mgt1 strain, at 50.0 µM, hits give high values
Outline: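 Growth of a repair-deficient yeast mutant was monitored after compound treatment and expressed as inhibition relative to vehicle-treated cultures.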

[4] = NCI Yeast Anticancer Drug Screen. Data for the cln2 rad14 strain (AID 165);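 note: 0% = growth equal to vehicle treated cultures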; conditions: S. cerevisiae cln2 rad14 strain, at 50.0 µM, hits give high values
Outline: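 Yeast carrying cln2 and rad14 alterations (cell cycle control and DNA damage repair) were exposed to compounds. Growth inhibition was measured against vehicle-treated controls.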

[5] = NCI Yeast Anticancer Drug Screen. Data for the bub3 strain (AID 167); conditions: S. cerevisiae bub3 mutant strain, at 50.0 µM, hits give high values
Outline: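 In this screen, a yeast mutant lacking normal mitotic checkpoint function is challenged with compound. Relative growth versus vehicle gives the inhibition value.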

[6] = NCI Yeast Anticancer Drug Screen. Data for the mlh1 rad18 strain (AID 175); conditions: S. cerevisiae mlh1 rad18 strain growth inhibition; at 50.0 µM; hits give high values
Outline: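 Growth inhibition of the yeast strain was measured after compound exposure and expressed relative to vehicle-treated controls. The strain carries defined defects in DNA damage repair.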

SMILES | growth inhibition [1] | growth inhibition [2] | growth inhibition [3] | growth inhibition [4] | growth inhibition [5] | growth inhibition [6]
O=C(NC(CO)CO)c1ccc2cc(C(=O)N3CC(CCl)c4ccc([N+](=O)[O-])cc43)[nH]c2c1 (stereo not given) | 42.6% | -35.8% | -22.4% | -7.95% | -36.1% | -72.8%
c1ccc(-c2ccc(-c3ccccc3)c3nonc23)cc1 | -32.2% | -2.25% | -13.5% | 23.4% | 27.4% | -4.45%
O.O.O=c1cc(Cl)[nH]c(=O)[nH]1.[NH2-].[NH2-].[Pt+4] | -21.9% | -18.1% | -2.4% | -47.6% | 2.65% | 35.7%
CC(=O)OC1(C#N)CCCCC1 | 5.7% | -2.3% | -7.05% | 23.1% | 4.8% | 14.4%
NC(=S)N/N=C/c1cccc(CC(O)(C(F)(F)F)C(F)(F)F)n1 | 2.6% | 7.1% | 3.7% | -28.4% | -2.1% | 24%
NC(=O)C1CCCCC1C(=O)O (stereo not given) | 1.5% | 5% | 6.65% | -10.7% | 4.6% | 14.8%
CC1=C(C(=O)O)CCCO1 | -7.6% | 7.75% | 10.2% | -3% | -3.75% | 25.7%
Cc1nn(-c2ccccc2)c2c1CC(=O)Nc1ccccc1-2 | -14.1% | -29.1% | -11.5% | -26.8% | -37.6% | 9.15%
CCOC(=O)c1ccc(N(C=O)CCC(OCC)OCC)cc1 | -2.25% | -5.75% | 4.35% | -49.4% | 17.9% | -0.3%
CC(=O)OC1CC2C=CC1C2 (stereo not given) | -3.55% | -3.8% | 3.6% | 1.65% | 15.4% | -7.7%
CCCCCCCCCCCCCCCCCCN=C(N)N | -1.55% | -10.8% | 12.8% | 22.4% | -2.25% | 10.8%
CN(C)c1ccc(/C=C(\C#N)c2c(Cl)cccc2Cl)cc1 | -13.9% | -8.55% | -11.1% | -25.4% | 8.3% | -5.75%
CC(=O)Nc1nc(Cl)c2ncn(C3CCCO3)c2n1 (stereo not given) | -13% | -4% | -9.35% | -33.5% | 0.6% | 2.25%
CCC(=O)Nc1ccccc1-c1ccccc1 | 25.6% | 19% | 16.9% | 7.6% | -1.8% | 2.5%
CCN(CC)CCNC(=O)c1ccccc1NC(=O)C(=O)Nc1ccccc1C(=O)NCCN(CC)CC | -46.9% | -13.2% | -55.2% | -5.15% | -60.3% | -41.6%
CC(=O)N(C)CC(c1c(C)[nH]c2ccccc12)c1c(C)[nH]c2ccccc12 | 15.3% | -12.3% | 2.2% | -4% | 18% | 40.7%
Nc1ncnc2c1ncn2C1CCC(COS(N)(=O)=O)C1 (stereo not given) | 4.3% | 3.65% | 5% | -6.7% | 4.2% | 15.4%
CC(CCC(=O)O)[C@H]1CCC2[C@H]3C(CC(=O)[C@@]21C)[C@@]1(C)CCC(O)C[C@H]1C[C@@H]3O (stereo not given in full) | -7.75% | -7.7% | 5.9% | -29.4% | -17.1% | -11.7%
Nc1ccc(C(=O)NN2C(=O)C(Cl)C2c2ccccc2Cl)cc1 (stereo not given) | 45.2% | 32.7% | 27.9% | 38.8% | 38.3% | 31.5%
O=C(O)c1cc(C(=O)O)cc(N2C(=O)c3ccccc3C2=O)c1 | 1.45% | -30.4% | -22.4% | 39.3% | -6.1% | 0.5%

SMILES | growth inhibition [1] | growth inhibition [2] | growth inhibition [3] | growth inhibition [4] | growth inhibition [5] | growth inhibition [6]
C=CCCC1CN2CCc3cc(OC)c(OC)cc3C2CC1=O (stereo not given) | 15.3% | 16.1% | 10.6% | -41.7% | 28.4% | 20.1%
CC(=O)Nc1ccc(S(=O)(=O)N/N=c2/sc3ccccc3n2C)cc1 | -11.3% | -12.4% | 16% | 20.5% | 13.8% | -4%
O=C(OCCN1C(=O)c2cccc3c(Br)ccc(c23)C1=O)OCc1ccccc1 | 86.2% (active) | 48.5% | 60.1% | 49.4% | 61.7% | 70.3% (active)
COC(=O)c1ccccc1N=NNc1ccc(C)c(Cl)c1 | 36.2% | 0.55% | -1.2% | -11.4% | 5.7% | 5.15%
CC1=CC2C3C(=O)NC(=O)C3C1C1C3C(=O)NC(=O)C3C21 (stereo not given) | -25% | -3.9% | 1.2% | -18.6% | 2.45% | 16.4%
c1ccc(P(CCNCCP(c2ccccc2)c2ccccc2)c2ccccc2)cc1 | -16% | 11.8% | 8.6% | 10.3% | 2.25% | 6.75%
CN1C(=O)N/C(=C\c2ccc(S(=O)(=O)N/N=C\C(O)C(O)C(O)CO)cc2)C1=O (stereo not given) | -25.4% | -15% | -22.9% | 4.15% | -39.1% | -35%
O=c1n(-c2ccc(Cl)c(Cl)c2)c(=O)n(-c2ccc(Cl)c(Cl)c2)c(=O)n1-c1ccc(Cl)c(Cl)c1 | 3.5% | 5.25% | 9.35% | -44.1% | -3.85% | 4.3%
CC1=C(C(=O)NCc2ccccc2)C(c2ccc(Cl)c(Cl)c2)C(C(=O)NCc2ccccc2)=C(C)N1 | -10.9% | 12.2% | -21.1% | 21.2% | -12.4% | -18.9%
S=c1[nH]c(=S)c2[nH]cnc2[nH]1 | -7.4% | -5.45% | -7.1% | -7.35% | -4.95% | -0.3%
CC1=CC(/C=C(\C)CCCc2ccoc2)C2(OC(=O)C(C)=C2O)[C@H]2C1CC[C@@H]2C (stereo not given in full) | 49.9% | 58.3% | 53.5% | 66% | 55.5% | 54.9%
Cc1ccc2nc3c(C)c(Cl)c(=O)cc-3sc2c1 | 7% | 19.4% | 7.4% | -0.1% | -2.4% | 36.5%
NC(=O)c1nnn(Cc2ccccc2)c1C(N)=O | -13.9% | -11.4% | 12.6% | -33.6% | 8% | 3.85%
COc1cc(C(O)C(=O)c2cnc3cc([N+](=O)[O-])ccc3n2)ccc1O (stereo not given) | 24.8% | 11.3% | -10.8% | 2.15% | -19% | -1.95%
Cc1ccc2c(c1)C(=O)c1cc(C)cc(C(=O)O)c1-2 | -22.6% | -5.05% | 4.5% | -40% | 1.65% | -16.7%
CCOC(=O)Cn1c(C)nc2nn(Cc3ccccc3)cc2c1=O | -49.7% | -56.1% | -36.2% | -1.35% | -32.9% | -30.8%
CC(=O)c1cccc(NC(=O)Nc2cccc(C)n2)c1 | -9.55% | 32.8% | 11.9% | -24.6% | 8.55% | 12.6%
Cc1ncc(CSC(=N)N)n1Cc1ccccc1 | -33.6% | -11.4% | -6.55% | -17.6% | -11.1% | -23.9%
Nc1c(N=Nc2ccc(-c3ccc(N=Nc4ccc(O)c(C(=O)O)c4)cc3)cc2)cc(S(=O)(=O)O)c2ccccc12 | 91.5% (active) | 96.6% (active) | 94.9% (active) | 93.3% (active) | 91% (active) | 93.1% (active)
O=C1c2cc(Cl)ccc2-c2c(Cl)cccc21 | 22.9% | -4.95% | -10.9% | 2.05% | 4.05% | -14.9%
